Experimental data published in PubChem BioAssay.
The source made the active and inactive calls.

What was measured:
[1] = test system: Human papillomavirus type 1a protein E7 (residues 44-93); test: HPV1a E7 fragment binders on microarrays, primary screen, biochemical, small-molecule microarray, residues 44-93, 635 nm fluorescence (AID 1108); conditions: small-molecule microarray binding, fluorescence 635 nm; higher = more signal;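 also: E7 fragment applied at 1 µg/mL in TBST for 1 h at 4 C; score combines spot fluorescence with its signal to noise ratio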
[2] = modulators of HCV replicon luciferase signal, primary screen, HCV replication inhibitor project, Huh7 cells, luciferase reporter (AID 1109); conditions: 48 h, higher = more signal;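 also: huh7 hepatoma cells harbouring a luciferase neomycin HCV replicon reporter; luciferase luminescence as measure of HCV replicon replication; test concentration not given here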
[3] = biological target: Left-right determination factor 2 (Homo sapiens) (UniProt O00292); test: LEFTY2 binders on small-molecule microarrays, primary screen, biochemical, small-molecule microarray, 635 nm fluorescence scan (AID 1110); conditions: LEFTY2 binding, higher = more signal
Sequence of Left-right determination factor 2 (Homo sapiens) (O00292 whole entry, looked up): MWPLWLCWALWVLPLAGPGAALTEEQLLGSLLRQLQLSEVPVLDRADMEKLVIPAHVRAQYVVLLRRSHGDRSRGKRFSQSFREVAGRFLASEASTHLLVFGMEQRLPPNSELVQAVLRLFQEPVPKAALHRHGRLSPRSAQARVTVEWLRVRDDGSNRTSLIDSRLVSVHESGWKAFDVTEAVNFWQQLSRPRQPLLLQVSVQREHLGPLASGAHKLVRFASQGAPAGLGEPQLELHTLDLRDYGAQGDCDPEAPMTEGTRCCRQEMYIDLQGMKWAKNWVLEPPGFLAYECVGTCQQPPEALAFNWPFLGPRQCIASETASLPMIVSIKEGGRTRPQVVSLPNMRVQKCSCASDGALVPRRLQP

[4] = biological target: Calmodulin-1 (Homo sapiens) (UniProt P0DP23); test: CALM1 binders on microarrays, EGTA buffer, profiling panel, biochemical, small-molecule microarray, Cy5-labelled CALM1 (AID 1111); conditions: Cy5-CALM1 binding fluorescence, higher = more signal;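 also: labelled calmodulin applied in Tris saline Tween buffer holding calcium plus EGTA and DTT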
[5] = biological target: Calmodulin-1 (Homo sapiens) (UniProt P0DP23); test: calcium-bound CALM1 binders on microarrays, profiling panel, artefact control for SMM control-protein annotation, biochemical, small-molecule microarray, Cy5-labelled CALM1, plus calcium (AID 1112); conditions: Cy5-CALM1 binding fluorescence, higher = more signal;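 also: score merges spot fluorescence with signal to noise from triplicate slides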
[6] = small-molecule microarray binders of probe aWnt5a, primary screen, biochemical, biotinylated probe, 635/667 nm fluorescence (AID 1113); conditions: higher = more signal;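 also: score merges 667 nm fluorescence intensity with signal-to-noise per printed feature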
[7] = small-molecule microarray binders of probe aShh, primary screen, biochemical, biotinylated probe, 635/667 nm fluorescence (AID 1114); conditions: higher = more signal;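 also: probe is biotin-labelled aShh protein from a stem cell growth factor screen; measures binding of labelled protein to compounds printed on the slide; score merges feature fluorescence at 667 nm with signal-to-noise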
[8] = small-molecule microarray binders of probe aNog, primary screen, biochemical, biotinylated probe, 635/667 nm fluorescence (AID 1115); conditions: higher = more signal;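 also: probe is biotinylated aNog protein used at 0.15 µg/mL for 1 h at 4 C; z-score combines 667 nm fluorescence of each spot with its signal to noise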
[9] = biological target: Torsin-1A-interacting protein 1 (Homo sapiens) (UniProt Q5JTV8); test: LAP1 binders from COS7 cell lysate, primary screen, small-molecule microarray, 635/667 nm fluorescence (AID 1116); conditions: COS7-hLAP1 lysate binding, 635 nm fluorescence, higher = more signal
Sequence of Torsin-1A-interacting protein 1 (Homo sapiens) (Q5JTV8 whole entry, looked up): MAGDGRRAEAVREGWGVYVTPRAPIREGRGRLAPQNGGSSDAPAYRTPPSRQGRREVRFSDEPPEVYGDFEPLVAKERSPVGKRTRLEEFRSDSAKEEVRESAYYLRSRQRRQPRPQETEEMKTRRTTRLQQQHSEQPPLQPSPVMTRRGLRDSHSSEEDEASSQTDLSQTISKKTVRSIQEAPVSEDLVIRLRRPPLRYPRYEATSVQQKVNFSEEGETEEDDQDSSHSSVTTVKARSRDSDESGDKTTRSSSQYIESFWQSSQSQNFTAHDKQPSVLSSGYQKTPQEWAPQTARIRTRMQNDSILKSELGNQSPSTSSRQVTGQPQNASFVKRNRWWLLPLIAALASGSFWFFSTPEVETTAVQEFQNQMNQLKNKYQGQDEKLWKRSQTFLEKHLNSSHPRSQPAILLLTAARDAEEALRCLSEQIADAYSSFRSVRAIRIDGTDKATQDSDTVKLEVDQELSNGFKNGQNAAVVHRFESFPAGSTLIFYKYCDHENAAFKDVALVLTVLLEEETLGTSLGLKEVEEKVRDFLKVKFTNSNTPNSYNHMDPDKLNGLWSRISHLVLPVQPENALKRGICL

[10] = biological target: Alpha-bungarotoxin (Bungarus multicinctus) (UniProt P60615); test: alpha-bungarotoxin binders on microarray, profiling panel, artefact control for SMM control protein annotation, biochemical, small-molecule microarray, Alexa647 label, 635/667 nm fluorescence (AID 1117); conditions: alpha-BTX-A647 binding fluorescence, higher = more signal
Sequence of Alpha-bungarotoxin (Bungarus multicinctus) (P60615 whole entry, looked up): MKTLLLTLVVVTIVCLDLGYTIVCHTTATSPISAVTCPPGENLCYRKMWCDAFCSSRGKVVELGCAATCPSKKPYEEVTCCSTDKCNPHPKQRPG

Albumin (Bos taurus) = Albumin (Bos taurus) (UniProt P02769); test: bovine serum albumin binders on microarray, profiling panel, artefact control for SMM control protein annotation, biochemical, small-molecule microarray, Alexa647 label, 635/667 nm fluorescence (AID 1118); conditions: BSA-A647 binding, fluorescence 635 nm, higher = more signal;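 also: score merges 667 nm emission intensity and signal-to-noise per printed compound spot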
Sequence of Albumin (Bos taurus) (P02769 whole entry, looked up): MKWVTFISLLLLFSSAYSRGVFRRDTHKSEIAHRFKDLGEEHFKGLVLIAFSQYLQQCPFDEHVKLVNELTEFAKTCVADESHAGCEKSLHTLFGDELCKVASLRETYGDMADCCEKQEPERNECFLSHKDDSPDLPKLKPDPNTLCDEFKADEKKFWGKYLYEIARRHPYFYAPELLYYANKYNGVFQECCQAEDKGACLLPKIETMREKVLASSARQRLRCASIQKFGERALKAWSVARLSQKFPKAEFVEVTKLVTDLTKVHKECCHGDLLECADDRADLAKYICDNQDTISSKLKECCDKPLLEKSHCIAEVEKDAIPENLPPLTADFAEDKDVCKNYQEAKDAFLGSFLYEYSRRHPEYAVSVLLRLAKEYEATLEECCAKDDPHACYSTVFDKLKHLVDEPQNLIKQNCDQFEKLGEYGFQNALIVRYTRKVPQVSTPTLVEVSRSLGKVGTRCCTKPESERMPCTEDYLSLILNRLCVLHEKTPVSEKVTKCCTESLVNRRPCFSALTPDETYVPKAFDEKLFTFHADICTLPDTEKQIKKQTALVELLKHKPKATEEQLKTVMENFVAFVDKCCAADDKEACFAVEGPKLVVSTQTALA

[11] = small-molecule microarray binders of probe aXIP, primary screen, biochemical, NeuroSMM set, 635/667 nm fluorescence (AID 1119); conditions: higher = more signal, called active from +8 up or from −8 down;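 also: probe is the protein aXip251-270 applied at 1 µg/mL to compound-printed slides; binding of probe to printed compounds measured as 667 nm fluorescence plus signal to noise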
[12] = small-molecule binders of probe aNOTCH3, primary screen, biochemical, small-molecule microarray, 635/667 nm fluorescence (AID 1120); conditions: higher = more signal;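 also: probe is a biotin-tagged antibody raised against NOTCH3 rather than NOTCH3 protein; score merges spot fluorescence near 667 nm with spot signal to noise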
[13] = small-molecule binders of probe aNOTCH2, primary screen, biochemical, small-molecule microarray, 635/667 nm fluorescence (AID 1121); conditions: higher = more signal;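 also: score merges feature fluorescence read at 667 nm with its signal to noise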
[14] = biological target: Carbonic anhydrase 2 (Homo sapiens) (UniProt P00918); test: CAII small-molecule binders, profiling panel, biochemical, small-molecule microarray, Alexa647-labelled CAII (AID 1122); conditions: CAII-A647 binding fluorescence, higher = more signal
[15] = COS7 lysate on small-molecule microarray, probe aHis, 635 nm (AID 1123); conditions: COS7 cell lysate, fluorescence, higher = more signal;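 also: z-score combines 667nm fluorescence intensity with signal-to-noise per printed compound spot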
[16] = compound binding in COS7 lysate, probe aLAP1, primary screen, cell lysate, small-molecule microarray (AID 1124); conditions: probe aLAP1, fluorescence, higher = more signal;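 also: lysate comes from COS7 cells expressing LAP1 and is applied at 0.3 µg/mL; score merges spot fluorescence near 667 nm with signal-to-noise over triplicate slides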
Sam68 (KHDRBS1) = test: Sam68 small-molecule binders, primary screen, biochemical, small-molecule microarray, 635 nm fluorescence (AID 1125); conditions: small-molecule microarray binding, higher = more signal;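 also: score merges 667 nm channel intensity with signal to noise over triplicate slides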
[17] = test system: Chordin-like protein 2 (CHRDL2); test: CHRDL2 small-molecule binders, primary screen, biochemical, small-molecule microarray, 635 nm fluorescence (AID 1126); conditions: small-molecule microarray binding, fluorescence 635 nm; higher = more signal;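 also: printed compound slides probed with Chrdl2 protein at 4 µg/mL for 1 h at 4 C; score merges 667 nm emission intensity with signal to noise over three replicate slides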
[18] = biological target: Concanavalin-A (Canavalia ensiformis) (UniProt P02866); test: ConA small-molecule binders, primary screen, artefact control for SMM control protein annotation, biochemical, small-molecule microarray, Alexa647 label, 635 nm (AID 1127); conditions: ConA-A647 binding fluorescence, higher = more signal;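 also: z combines 667 nm emission intensity with signal-to-noise across three replicate slides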
Sequence of Concanavalin-A (Canavalia ensiformis) (P02866 whole entry, looked up): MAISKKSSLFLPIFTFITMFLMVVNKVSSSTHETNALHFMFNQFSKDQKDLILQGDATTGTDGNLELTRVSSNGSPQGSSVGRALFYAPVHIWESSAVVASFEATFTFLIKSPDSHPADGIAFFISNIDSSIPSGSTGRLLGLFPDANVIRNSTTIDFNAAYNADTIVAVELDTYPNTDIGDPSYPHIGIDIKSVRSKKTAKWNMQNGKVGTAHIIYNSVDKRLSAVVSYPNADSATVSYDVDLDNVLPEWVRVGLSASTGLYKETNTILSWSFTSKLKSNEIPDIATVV

| SMILES | composite z-score [1] | z-score [2] | composite z-score [3] | composite z-score [4] | composite z-score [5] | composite z-score [6] | composite z-score [7] | composite z-score [8] | composite z-score [9] | composite z-score [10] | composite z-score (Albumin (Bos taurus)) | composite Z-score [11] | composite z-score [12] | composite z-score [13] | composite z-score [14] | composite z-score [15] | composite z-score [16] | composite z-score (Sam68 (KHDRBS1)) | composite z-score [17] | composite z-score [18] |
| --- | --- | --- | --- | --- | --- | --- | --- | --- | --- | --- | --- | --- | --- | --- | --- | --- | --- | --- | --- | --- |
| CN(C)CCCNC(=O)[C@@H]1c2ccccc2C(=O)N(CC23CC4CC(CC(C4)C2)C3)[C@H]1c1ccc(CO)cc1 | 1.47 | -3.1 | 0.832 | 0.309 | -0.632 | 0.0215 | -0.542 | -0.403 | 0.858 | 1.65 | 0.821 | 2.01 (inactive) | -0.001 | -0.0984 | 0.344 | 2.62 | 2.1 | 1.3 | 0.452 | 1.18 |
| O=C1O[C@@H](c2ccccc2)[C@@H](c2ccccc2)N2[C@@H](c3ccccc3OCCO)[C@]3(C(=O)Nc4ccccc43)[C@@H](C(=O)NC[C@H](O)c3ccccc3)[C@H]12 | 0.705 | -3.3 | -0.555 | 1.08 | 0.845 | -0.152 | 0.0557 | -0.0161 | 1.35 | -0.327 | 0.641 | -0.0662 (inactive) | -0.213 | -0.14 | 0.586 | 1.32 | 0.487 | 0.9 | -1.15 | 0.196 |
| [N-]=[N+]=Nc1ccccc1C[C@@]1(C(=O)O)N=C(c2ccc(OCCCO)cc2)O[C@@H]1c1ccccc1 | 1.3 | 1.34 | -0.862 | 1.73 | 0.294 | -0.0566 | 0.191 | 0.905 | 0.24 | 1.08 | 0.952 | 0.77 (inactive) | 0.0208 | -0.0895 | 0.799 | 2.76 | 0.45 | 1.03 | -0.777 | 1.15 |
| CC1CC/C=C\[C@H]2OC34C=CCN(c5ccc6ccccc6c5)C(=O)[C@H]3N(C(CO)C(C)C)C(=O)[C@@H]4C2C(=O)O1 (stereo not given in full) | -0.546 | -0.957 | -0.854 | -0.822 | -0.419 | -0.169 | -0.164 | -0.267 | -0.203 | 0.462 | 0.912 | 0.142 (inactive) | -0.125 | -0.125 | 0.786 | 1.07 | 0.407 | 0.0645 | -0.315 | 0.0601 |
| Cc1ccc(C(C)CC(O)C2C=CC3C(=O)N(c4ccccc4)C(=O)C3N2Nc2ccc(C(C)C)cc2)o1 (stereo not given) | 1.33 | 1.02 | -0.0337 | 2.35 | 1.01 | 0.14 | -0.043 | 0.0485 | 0.801 | 1.64 | 0.935 | -0.263 (inactive) | 0.126 | 0.299 | 0.541 | 1.33 | 0.835 | 1.28 | -0.527 | 1.15 |
| CC(C)CNC(=O)[C@@H]1c2ccccc2C(=O)N(Cc2cc(F)cc(C(F)(F)F)c2)[C@H]1c1ccc(CO)cc1 | -0.0365 | -0.604 | -0.0784 | 0.0981 | -0.025 | -0.0459 | 0.0639 | -0.579 | 0.662 | -0.694 | 0.382 | -0.161 (inactive) | 0.0628 | -0.0486 | 0.411 | 1.07 | 0.333 | 0.603 | -0.182 | 0.0535 |
| CC1CC/C=C\[C@H]2OC34C=CCN(CCN5CCOCC5)C(=O)[C@H]3N(CCO)C(=O)[C@@H]4C2C(=O)O1 (stereo not given in full) | -1.99 | -0.504 | -1.2 | -0.714 | -0.307 | -0.166 | -0.154 | -0.145 | 0.0159 | -1.02 | -0.0406 | 0.377 (inactive) | -0.22 | -0.104 | 0.802 | -0.265 | 0.973 | -2.29 | -1.02 | -0.889 |
| COc1ccc(C(O)C2C=CC3C(=O)N(Cc4ccccc4)C(=O)C3N2n2cnnc2)c2ccccc12 (stereo not given) | 1.52 | -0.6 | -1.55 | 0.0664 | -0.269 | -0.12 | -0.195 | 0.657 | 1.2 | -0.438 | 0.626 | 0.624 (inactive) | -0.0238 | -0.125 | 0.783 | 1.65 | 0.686 | 1.01 | -2.13 | 0.388 |
| O=C1O[C@H](c2ccccc2)[C@H](c2ccccc2)N2[C@H]1[C@@H](C(=O)O)[C@]1(C(=O)Nc3ccccc31)[C@H]2c1ccc(O)cc1 | 0.49 | -0.361 | -0.274 | -0.2 | -0.262 | -0.1 | -0.262 | 0.101 | -0.321 | -0.286 | -0.731 | -0.0012 (inactive) | -0.135 | -0.131 | 0.673 | 0.969 | 1.01 | -0.43 | -0.632 | 0.586 |
| C=C(/C(=C/C[C@@H](OC(=O)c1ccncc1)c1ccccc1OCCO)c1cc(C(=O)OC)ccc1OC)C(C)C | 1.36 | -2 | 0.788 | 0.455 | -0.366 | -0.012 | 0.3 | -0.025 | 0.568 | 0.255 | 0.359 | -0.0951 (inactive) | 0.138 | -0.0895 | 0.676 | 1.75 | 0.457 | 1.25 | 0.0435 | 0.474 |
